# From PubChem BioAssay
# Calls of active or inactive are those of the source. Unless noted, the rule behind the calls is not given here.
# Columns and labels:
# [1] = anti-His antibody binders, primary screen, artefact control for SMM control protein annotation, biochemical, small-molecule microarray, 635 nm fluorescence (AID 1128); details: anti-His Alexa647 antibody binding, higher = more signal;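 note: score merges feature fluorescence with signal-to-noise for each printed compound spot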
# [2] = system: Human papillomavirus type 1a E7 protein (residues 1-88); assay: HPV1a E7 small-molecule binders, primary screen, biochemical, small-molecule microarray, residues 1-88, 635 nm (AID 1129); details: small-molecule microarray binding, fluorescence 635 nm; higher = more signal
# [3] = target: Focal adhesion kinase 1 (Homo sapiens) (UniProt Q05397); assay: small-molecule microarray binders of FAK, primary screen, biochemical, 635/667 nm fluorescence, BSA, DTT (AID 1130); details: PTK2 binding, 635 nm fluorescence, higher = more signal;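 note: composite of spot emission at 667 nm and signal to noise over triplicate slides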
# [4] = system: Fibrinogen (Alexa647-labelled); assay: fibrinogen binders on compound microarrays, profiling panel, artefact control for SMM control-protein annotation, biochemical, small-molecule microarray, 635/667 nm fluorescence (AID 1131); details: fibrinogen-A647 binding fluorescence, higher = more signal;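 note: z-score merges 667 nm fluorescence with per-spot signal-to-noise over triplicate slides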
# [5] = target: Follistatin (Homo sapiens) (UniProt P19883); assay: follistatin binders on small-molecule microarrays, primary screen, biochemical, small-molecule microarray, 635/667 nm fluorescence (AID 1132); details: FST binding, 635 nm fluorescence, higher = more signal
# [6] = target: Fibroblast growth factor 2 (Homo sapiens) (UniProt P09038); assay: FGF2 binders on small-molecule microarrays, primary screen, biochemical, small-molecule microarray, 635/667 nm fluorescence (AID 1133); details: small-molecule microarray binding, FGF2, fluorescence 635/667; higher = more signal
# [7] = mitochondrial membrane potential change in A549 cells, profiling panel, cell-based, JC-1 fluorescence, basal, 24 h, 100 nL (AID 1138); details: higher = more signal;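 note: A549 lung adenocarcinoma cells under basal conditions with no added stimulus; test concentration not given here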
# Lefty1 = Lefty1 binders on small-molecule microarrays, primary screen, biochemical, small-molecule microarray, 635/667 nm fluorescence (AID 1139); details: small-molecule microarray binding, fluorescence 635/667; higher = more signal
# [8] = system: wheat germ agglutinin (Triticum aestivum), Alexa647-labelled; assay: wheat germ agglutinin binders on compound microarrays, profiling panel, artefact control for SMM control-protein annotation, biochemical, small-molecule microarray, 635/667 nm fluorescence (AID 1140); details: WGA-A647 binding, 635 nm fluorescence, higher = more signal;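 note: score merges 667 nm feature emission with signal to noise over triplicate slides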
# [9] = target: Luciferin 4-monooxygenase (Photinus pyralis) (UniProt P08659); assay: firefly luciferase enzyme inhibitors, primary screen, biochemical, luminescence, purified enzyme, 2006 set (AID 1141); details: SteadyGlo luminescence, 30 min, higher = more signal, called active from +8 up or from −8 down;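 note: cell-free assay with purified firefly luciferase at 100 ng per well in PBS; test concentration not given here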
# [10] = system: Wnt5a (protein binding on small-molecule microarray); assay: Wnt5a binders on small-molecule microarray, primary screen, biophysical, 635/667 nm fluorescence (AID 1142); details: 635 nm fluorescence, higher = more signal;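 note: fluorescence read at 667 nm with signal to noise per printed feature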
# [11] = cell viability in Huh7 cells, primary screen, cytotoxicity control for HCV replication inhibitor project, CellTiter-Glo luminescence, basal, 48 h (AID 1143); details: Huh7 HCV replicon, higher = more signal, called active from +8 up or from −8 down;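 note: Huh7 hepatoma cells carrying a hepatitis C replication reporter with no stimulus; test concentration not given here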
# [12] = P. aeruginosa biofilm formation inhibitors, primary screen, PAO1 strain, BacTiter-Glo luminescence, LB-PBS (AID 1144); details: 12 h, higher = more signal
# [13] = CREB reporter modulators without forskolin, primary screen, cell-based, PC12, CRE-LacZ reporter, unstimulated (AID 1145); details: no forskolin, luminescence, 4.5 h, higher = more signal, called active from +8 up or from −8 down
# [14] = CREB reporter modulators under forskolin, primary screen, cell-based, PC12, CRE-LacZ reporter, forskolin-stimulated (AID 1146); details: luminescence, 4.5 h, higher = more signal, called active from +8 up or from −8 down;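 note: PC12 cells with 6xCRE LacZ reporter stimulated by forskolin 10 µM; beta-galactosidase reporter signal reflecting CREB driven transcription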
# [15] = target: Streptavidin (Streptomyces avidinii) (UniProt P22629); assay: streptavidin binders on small-molecule microarray, primary screen, artefact control for SMM compound annotation, biophysical, 635/667 nm fluorescence (AID 1147); details: streptavidin binding, higher = more signal;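 note: signal reflects streptavidin binding to arrayed compounds as a control protein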
# [16] = small-molecule binders of probe aInhba, primary screen, biochemical, small-molecule microarray, 635/667 nm fluorescence (AID 1148); details: higher = more signal;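 note: score merges 667nm spot fluorescence with signal-to-noise for antibody binding to printed compounds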
# Torsin-1A (Homo sapiens) [17] = target: Torsin-1A (Homo sapiens) (UniProt O14656); assay: torsin A binders from cell lysate, primary screen, small-molecule microarray, wild-type, 635/667 nm (AID 1149); details: COS7 hTOR1A-WT lysate, 635 nm fluorescence, higher = more signal
# Torsin-1A (Homo sapiens) [18] = target: Torsin-1A (Homo sapiens) (UniProt O14656); assay: small-molecule binders of mutant TOR1A in lysate, primary screen, cell lysate, small-molecule microarray, COS7 lysate, 635/667 nm fluorescence (AID 1150); details: COS7 hTOR1A mutant lysate, 635 nm fluorescence, higher = more signal;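 note: score pools 667 nm emission and signal to noise measuring lysate protein binding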
# [19] = system: Sonic hedgehog protein (Shh); assay: small-molecule binders of Shh protein, primary screen, biochemical, small-molecule microarray, 635/667 nm fluorescence (AID 1151); details: small-molecule microarray binding, 635 nm fluorescence; higher = more signal;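 note: Shh protein binding to compounds spotted on small-molecule microarray slides; score combines spot fluorescence intensity with signal-to-noise across triplicate slides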
# Torsin-1A (Homo sapiens), sequence (O14656 whole entry, looked up): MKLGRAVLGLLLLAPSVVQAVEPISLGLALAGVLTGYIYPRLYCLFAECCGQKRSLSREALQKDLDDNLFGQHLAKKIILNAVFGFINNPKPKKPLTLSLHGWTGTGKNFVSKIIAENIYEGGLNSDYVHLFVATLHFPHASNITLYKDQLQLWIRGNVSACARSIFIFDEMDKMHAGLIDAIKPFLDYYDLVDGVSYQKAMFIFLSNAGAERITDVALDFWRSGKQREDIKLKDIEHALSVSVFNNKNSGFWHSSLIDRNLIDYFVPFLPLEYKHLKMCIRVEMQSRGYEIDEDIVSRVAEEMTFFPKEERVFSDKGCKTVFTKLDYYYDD
# Follistatin (Homo sapiens), sequence (P19883 whole entry, looked up): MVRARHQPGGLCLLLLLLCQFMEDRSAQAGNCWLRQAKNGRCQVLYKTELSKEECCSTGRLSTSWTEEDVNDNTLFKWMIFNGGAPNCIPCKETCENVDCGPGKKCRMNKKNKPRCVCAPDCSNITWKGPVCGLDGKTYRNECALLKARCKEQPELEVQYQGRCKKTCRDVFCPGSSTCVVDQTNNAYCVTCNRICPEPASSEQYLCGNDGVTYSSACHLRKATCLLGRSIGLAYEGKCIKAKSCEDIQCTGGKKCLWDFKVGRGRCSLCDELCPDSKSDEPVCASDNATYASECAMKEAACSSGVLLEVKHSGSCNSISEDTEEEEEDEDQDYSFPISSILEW
# Focal adhesion kinase 1 (Homo sapiens), sequence (Q05397 whole entry, looked up): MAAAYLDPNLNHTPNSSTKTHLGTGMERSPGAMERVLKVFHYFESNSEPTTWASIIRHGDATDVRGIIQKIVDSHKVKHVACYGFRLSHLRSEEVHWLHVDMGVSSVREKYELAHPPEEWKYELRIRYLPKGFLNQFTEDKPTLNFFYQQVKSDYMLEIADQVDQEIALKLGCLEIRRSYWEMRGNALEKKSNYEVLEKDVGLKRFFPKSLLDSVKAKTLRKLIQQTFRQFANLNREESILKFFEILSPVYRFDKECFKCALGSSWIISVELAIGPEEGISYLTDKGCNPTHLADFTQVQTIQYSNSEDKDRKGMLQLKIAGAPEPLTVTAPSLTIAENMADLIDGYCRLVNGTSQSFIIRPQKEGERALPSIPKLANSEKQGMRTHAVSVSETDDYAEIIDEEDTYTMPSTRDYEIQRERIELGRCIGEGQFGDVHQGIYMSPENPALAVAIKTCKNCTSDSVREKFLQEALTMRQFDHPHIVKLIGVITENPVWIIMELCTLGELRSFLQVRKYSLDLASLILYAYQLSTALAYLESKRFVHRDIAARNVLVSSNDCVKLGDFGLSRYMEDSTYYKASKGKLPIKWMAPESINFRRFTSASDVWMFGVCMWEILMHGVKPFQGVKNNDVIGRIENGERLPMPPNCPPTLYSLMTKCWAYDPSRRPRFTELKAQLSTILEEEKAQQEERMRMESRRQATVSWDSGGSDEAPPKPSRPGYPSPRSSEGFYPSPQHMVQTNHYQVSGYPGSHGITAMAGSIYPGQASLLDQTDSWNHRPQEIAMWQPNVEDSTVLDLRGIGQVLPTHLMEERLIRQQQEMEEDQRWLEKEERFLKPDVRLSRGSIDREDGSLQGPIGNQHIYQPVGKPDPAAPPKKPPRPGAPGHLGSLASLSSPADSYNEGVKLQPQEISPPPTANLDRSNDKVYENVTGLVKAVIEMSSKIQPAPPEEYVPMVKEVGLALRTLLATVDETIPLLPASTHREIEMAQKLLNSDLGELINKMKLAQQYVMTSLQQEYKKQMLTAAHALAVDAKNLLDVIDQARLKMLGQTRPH
# Fibroblast growth factor 2 (Homo sapiens), sequence (P09038 whole entry, looked up): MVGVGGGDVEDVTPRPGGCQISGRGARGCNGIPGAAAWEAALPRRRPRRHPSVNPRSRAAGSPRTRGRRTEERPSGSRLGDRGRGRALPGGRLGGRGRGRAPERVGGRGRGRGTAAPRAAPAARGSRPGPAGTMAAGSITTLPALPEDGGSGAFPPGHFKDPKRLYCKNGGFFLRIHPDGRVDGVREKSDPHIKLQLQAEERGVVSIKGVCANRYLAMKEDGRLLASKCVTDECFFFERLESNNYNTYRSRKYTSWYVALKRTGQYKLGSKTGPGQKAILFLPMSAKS
# Streptavidin (Streptomyces avidinii), sequence (P22629 whole entry, looked up): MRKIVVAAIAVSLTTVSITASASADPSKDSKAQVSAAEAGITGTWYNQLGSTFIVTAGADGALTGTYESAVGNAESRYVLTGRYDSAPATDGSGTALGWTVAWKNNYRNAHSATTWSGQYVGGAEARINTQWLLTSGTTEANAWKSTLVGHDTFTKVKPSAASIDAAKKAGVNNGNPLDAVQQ
# Luciferin 4-monooxygenase (Photinus pyralis), sequence (P08659 whole entry, looked up): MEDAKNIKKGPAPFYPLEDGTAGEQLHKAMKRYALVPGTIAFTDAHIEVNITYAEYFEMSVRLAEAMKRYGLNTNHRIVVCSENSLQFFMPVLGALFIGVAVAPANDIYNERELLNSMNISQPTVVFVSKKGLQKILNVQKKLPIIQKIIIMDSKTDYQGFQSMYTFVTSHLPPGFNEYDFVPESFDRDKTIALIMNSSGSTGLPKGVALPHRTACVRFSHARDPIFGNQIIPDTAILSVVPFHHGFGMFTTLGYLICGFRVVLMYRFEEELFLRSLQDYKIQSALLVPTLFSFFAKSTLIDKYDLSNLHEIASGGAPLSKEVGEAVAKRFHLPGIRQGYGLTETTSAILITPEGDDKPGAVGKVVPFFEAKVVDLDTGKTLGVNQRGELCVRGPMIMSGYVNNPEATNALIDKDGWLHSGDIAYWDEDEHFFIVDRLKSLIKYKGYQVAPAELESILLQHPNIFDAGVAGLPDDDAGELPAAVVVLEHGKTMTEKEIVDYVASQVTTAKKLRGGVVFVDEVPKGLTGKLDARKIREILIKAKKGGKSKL
Structure (SMILES),composite z-score [1],composite z-score [2],composite z-score [3],composite z-score [4],composite z-score [5],composite z-score [6],z-score [7],composite z-score (Lefty1),composite z-score [8],z-score [9],composite z-score [10],z-score [11],z-score [12],z-score [13],z-score [14],composite z-score [15],composite z-score [16],composite z-score (Torsin-1A (Homo sapiens) [17]),composite z-score (Torsin-1A (Homo sapiens) [18]),composite z-score [19]
C=C(/C(=C/C[C@@H](OC(=O)c1ccncc1)c1cccc(OCCO)c1)c1cc(C(=O)OC)ccc1OC)C(C)C,1.01,1.13,-0.165,0.366,0.525,1.43,4.89,0.879,0.487,-1.88 (inactive),-0.0958,-1.82 (inactive),-0.634 (inactive),26.8 (active),-1.07 (inactive),0.179,-0.0695,0.227,0.868,1.64
O=C(C=C(CC(O)c1cccc(Cl)c1)OCCF)OCCF (stereo not given),-0.144,-1.59,-0.401,-1.35,-0.885,-0.576,0.0691,-0.94,-0.442,0.364 (inactive),-0.234,-3.1 (inactive),0.117 (inactive),0.481 (inactive),-0.722 (inactive),-0.0847,-0.267,-0.489,-0.167,-0.335
CC(=O)NCCCC[C@@H]1NC(=O)[C@H]2C[C@@H](C(=O)NCCCCCN)[C@@H](c3cccc(OCCO)c3)N2C1=O,2.38,0.759,1.38,0.829,0.763,0.275,0.0821,0.279,1.1,-0.0548 (inactive),0.292,-0.532 (inactive),0.00194 (inactive),-0.675 (inactive),-1.44 (inactive),0.688,-0.102,0.455,0.0709,-0.0725
C=C(/C(=C/C[C@@H](OC(C)=O)c1ccccc1OCCO)c1cnc2ccccc2c1)C(C)C,0.119,-0.198,0.0328,-0.571,1.17,1.48,-0.111,1.58,1.05,-0.557 (inactive),0.515,-1.35 (inactive),0.362 (inactive),10.8 (active),0.982 (inactive),-0.02,0.167,0.72,0.0714,1.81
C[C@@H]1ON(c2ccccc2)[C@H](c2ccccc2)[C@H]1C(=O)N1C(=O)OC[C@H]1Cc1ccccc1,0.39,0.569,0.507,-0.178,0.586,0.375,2.24,0.675,0.237,0.549 (inactive),-0.0187,-1.04 (inactive),-0.516 (inactive),0.951 (inactive),0.053 (inactive),1.9,-0.0538,0.242,-0.0355,0.637
